# Assay results as given in PubChem BioAssay (NCI).
# “And” between values parts separate entries of the source, which are not always exact repeats. Equal entries are not always repeated. Compounds without any hit were thinned out: in the full panel of roughly 83,000, 20% have a hit.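 In brief: 96-well plates, 48 h treatment, single concentration, percent growth endpoint.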 The source made the active and inactive calls. Rule for the calls: active = growth percent below 10; inactive = the rest.
# Tests used:
# Test in all cases: NCI-60 one-dose screen, 48 h (100 = growth as untreated, 0 = no growth, -100 = all killed)
# Conditions in all cases: 10 µM unless noted
# NCI-H23 lung = test system: NCI-H23 lung
# NCI-H226 lung = test system: NCI-H226 lung
# NCI-H322M lung = test system: NCI-H322M lung
# HOP-62 NSCLC = test system: HOP-62 NSCLC
# NCI-H460 lung = test system: NCI-H460 lung
# HOP-92 NSCLC = test system: HOP-92 NSCLC
# NCI-H522 lung = test system: NCI-H522 lung
# A549/ATCC NSCLC = test system: A549/ATCC NSCLC
# 786-0 renal = test system: 786-0 renal
# COLO 205 colon = test system: COLO 205 colon
Structure (SMILES),growth (NCI-H23 lung),growth (NCI-H226 lung),growth (NCI-H322M lung),growth (HOP-62 NSCLC),growth (NCI-H460 lung),growth (HOP-92 NSCLC),growth (NCI-H522 lung),growth (A549/ATCC NSCLC),growth (786-0 renal),growth (COLO 205 colon)
CCC(=O)Oc1cc(Cl)c(Cl)cc1Cl,102% (inactive),97.7% (inactive),104% (inactive),105% (inactive),104% (inactive),100% (inactive),99.8% (inactive),101% (inactive),98.2% (inactive),113% (inactive)
Cc1ccc(C(=O)c2ccc(CC(=O)N=Nc3c(O)[nH]c4ccc(OC(F)(F)F)cc34)n2C)cc1,90% (inactive),91% (inactive),96.7% (inactive),93.3% (inactive),103% (inactive),116% (inactive),85.6% (inactive),86% (inactive),101% (inactive),110% (inactive)
COc1ccc(-c2nn3c(-c4cc(F)c(Cl)cc4Cl)nnc3s2)cc1,54.1% (inactive),80% (inactive),79.2% (inactive),30.6% (inactive),32.5% (inactive),37.6% (inactive),23.1% (inactive),51.1% (inactive),46.2% (inactive),62.9% (inactive)
O=C(CCl)N(O)c1ccc(/C=C/c2ccccc2)cc1,70.7% (inactive) and 74.2% (inactive),56.9% (inactive),99.5% (inactive) and 91.5% (inactive),96.5% (inactive),85.4% (inactive) and 73% (inactive),81.8% (inactive),61.5% (inactive) and 30.4% (inactive),90.3% (inactive) and 65% (inactive),84% (inactive) and 78.3% (inactive),92.9% (inactive) and 83.1% (inactive)
[Cu+].[NH-][C@H]1C[N-]C(=O)[C@H]([C@H]2CCN=C(N)N2)[N-]C(=O)/C(=C\NC(N)=O)[N-]C(=O)[C@H](CNC(=O)C[C@@H](N)CCCN)[N-]C(=O)[C@H](CO)[N-]C1=O,105% (inactive),105% (inactive),106% (inactive),94.8% (inactive),98.4% (inactive),-8.71% (active),85.6% (inactive),99.3% (inactive),102% (inactive),111% (inactive)
O=C(CN1C(=O)S/C(=C\C(Cl)=C\c2ccccc2)C1=O)NC1C=CS(=O)(=O)C1 (stereo not given),16.7% (inactive),-21.7% (active),88.9% (inactive),86.5% (inactive),54% (inactive),37.2% (inactive),-46.2% (active),68.5% (inactive),-74.4% (active),-21.8% (active)
O/N=C(/c1ccccc1)c1ccc2c3c(cccc13)CC2,97.3% (inactive) and 95.1% (inactive),100% (inactive),106% (inactive) and 102% (inactive),93.1% (inactive) and 94.1% (inactive),87.6% (inactive) and 96.7% (inactive),49.4% (inactive) and 64.9% (inactive),88.3% (inactive) and 89.6% (inactive),73.8% (inactive) and 94.4% (inactive),88.4% (inactive) and 92.1% (inactive),117% (inactive) and 103% (inactive)
Cc1ccc(-c2nc3nc(-c4ccc(F)cc4)nc(N4CCCNCC4)c3o2)cc1,-79.2% (active),112% (inactive),-99% (active),-62.2% (active),-83.2% (active),-57.6% (active),-65.2% (active),-82.4% (active),-86.4% (active),-77.6% (active)
CC(Sc1ccccc1)C(=O)O (stereo not given),96% (inactive),99.3% (inactive),109% (inactive),83.4% (inactive),111% (inactive),97% (inactive),102% (inactive),99.3% (inactive),118% (inactive),143% (inactive)
COc1cc(F)c(/C=C/c2cc(/C=C/c3cc(OC)c(OC)cc3F)n(-c3cc(F)cc(F)c3)n2)cc1OC,-20.2% (active),98.1% (inactive),15.2% (inactive),85.8% (inactive),47% (inactive),80.9% (inactive),47.1% (inactive),44.1% (inactive),88.3% (inactive),115% (inactive)
COc1ccc2c(c1)c(-c1nc(-c3c[nH]c4c(Cl)nccc34)cs1)cn2C,73.9% (inactive),37.2% (inactive),91.3% (inactive),92.6% (inactive),31.1% (inactive),76.1% (inactive),86.6% (inactive),84.7% (inactive),124% (inactive),93.9% (inactive)
O=C1/C(=C/c2ccccc2[N+](=O)[O-])Cc2ccccc21,22.6% (inactive) and 59.2% (inactive),19.4% (inactive),65.2% (inactive) and 71.3% (inactive),57.6% (inactive) and 32.8% (inactive),7.04% (active) and 23.6% (inactive),51.9% (inactive) and 77.4% (inactive),-88.7% (active) and -87.5% (active),41.4% (inactive) and -6.77% (active),45% (inactive) and 26.5% (inactive),-74.9% (active) and 18.5% (inactive)
CN1CCN(CCCN2c3ccccc3Sc3ccc(Cl)cc32)CC1,82.3% (inactive) and 86.4% (inactive),95.7% (inactive) and 95.1% (inactive),93.1% (inactive),90.4% (inactive),93.4% (inactive) and 96.9% (inactive),48.1% (inactive) and 29.4% (inactive),81.5% (inactive) and 92.9% (inactive),73.9% (inactive) and 80.4% (inactive),62.8% (inactive) and 72% (inactive),26.8% (inactive)
O=C1CCCCN1CCCCC#Cc1cccc(C#Cc2cccnc2)c1,88.5% (inactive),78.1% (inactive),180% (inactive),114% (inactive) and 98.7% (inactive),73% (inactive),31.9% (inactive),75.7% (inactive),81% (inactive),116% (inactive) and 89.9% (inactive),83.5% (inactive)
COC(=O)N/N=C/c1c[n+]([O-])c2ccccc2[n+]1[O-],98.6% (inactive),109% (inactive),98.3% (inactive),22.7% (inactive),105% (inactive),96.5% (inactive),92.9% (inactive),93.1% (inactive),93.8% (inactive),-45.4% (active)
CCCCCCCCCCCCCCCC(=O)O[C@@H]1[C@@H](O)[C@@H](O)C([C@H](NC(=O)[C@@H]2C[C@@H](CCC)CN2C)[C@H](C)Cl)O[C@@H]1SC (stereo not given in full),102% (inactive),91.2% (inactive),97.8% (inactive),101% (inactive),110% (inactive),118% (inactive),130% (inactive),102% (inactive),91.8% (inactive),103% (inactive)
Nc1nc2c(s1)CCc1cn(S(=O)(=O)c3ccccc3)cc1-2,94.5% (inactive) and 104% (inactive),82.9% (inactive),93.7% (inactive) and 114% (inactive),91.5% (inactive) and 112% (inactive),95.1% (inactive) and 101% (inactive),63.3% (inactive),82.4% (inactive) and 92.9% (inactive),78.5% (inactive) and 101% (inactive),92.7% (inactive) and 104% (inactive),106% (inactive) and 108% (inactive)
C=CCNC(=O)Cc1c(-c2ccc(OC)cc2)oc2c(OC)c3c(c(OC)c12)OCO3,96.2% (inactive),101% (inactive),97.9% (inactive),105% (inactive),102% (inactive),114% (inactive),92.7% (inactive),95.2% (inactive),104% (inactive),117% (inactive)
O=C1OCC2=C1C(c1cccc([N+](=O)[O-])c1)c1cc3c(cc1N2CCO)CCC3 (stereo not given),23.2% (inactive),38.2% (inactive),37.2% (inactive),31.3% (inactive),3.63% (active),51.4% (inactive),-4.9% (active),11.7% (inactive),25.2% (inactive),-27.1% (active)
NCCOCCOc1ccccc1,97.2% (inactive),103% (inactive),96.1% (inactive),109% (inactive),103% (inactive),64.8% (inactive),93.1% (inactive),104% (inactive),100% (inactive),113% (inactive)
C#CCOc1cccc(Nc2ncc3ncn(C4CCN(C(=O)CCl)C4)c3n2)c1 (stereo not given),45.2% [6.25 µM] (inactive),23.3% [6.25 µM] (inactive),78.6% [6.25 µM] (inactive),78.3% [6.25 µM] (inactive),72.1% [6.25 µM] (inactive),73% [6.25 µM] (inactive),-77.4% [6.25 µM] (active),78.5% [6.25 µM] (inactive),-4.37% [6.25 µM] (active),-84% [6.25 µM] (active)
OB(O)c1ccsc1-c1nc2ccc3[nH]ncc3c2c2c1CCCC2,51.6% (inactive),72% (inactive),49.9% (inactive),52.2% (inactive),38.9% (inactive),65.3% (inactive),32.2% (inactive),46.7% (inactive),48.6% (inactive),41.2% (inactive)
COc1cccc(NC(=O)c2sc3nc(C)c(C(O)c4ccccc4)cc3c2N)c1 (stereo not given),22.9% (inactive),55% (inactive),49.7% (inactive),32.5% (inactive),4.01% (active),58.6% (inactive),0.582% (active),22.4% (inactive),34.4% (inactive),5.41% (active)
